According to article PMC4336329 (PLoS ONE, 2015):
The whole screen tested about 310,000 compounds, of which about 14,000 (4.5%) showed an effect of 50% or more. Effects have a minus sign here. This is one part of a sample in which strong results are shown more often than they occur.

What follows are compounds tested against human ether-à-go-go-related gene (hERG) potassium channel (human, UniProt Q12809) (assay: primary screen, population patch clamp on CHO cells stably expressing hERG; higher = less effect of the substance).
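Also: peak tail current of the secondary pulse compared with the same well before compound.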

Sequence of human ether-à-go-go-related gene (hERG) potassium channel (Q12809 whole entry, looked up): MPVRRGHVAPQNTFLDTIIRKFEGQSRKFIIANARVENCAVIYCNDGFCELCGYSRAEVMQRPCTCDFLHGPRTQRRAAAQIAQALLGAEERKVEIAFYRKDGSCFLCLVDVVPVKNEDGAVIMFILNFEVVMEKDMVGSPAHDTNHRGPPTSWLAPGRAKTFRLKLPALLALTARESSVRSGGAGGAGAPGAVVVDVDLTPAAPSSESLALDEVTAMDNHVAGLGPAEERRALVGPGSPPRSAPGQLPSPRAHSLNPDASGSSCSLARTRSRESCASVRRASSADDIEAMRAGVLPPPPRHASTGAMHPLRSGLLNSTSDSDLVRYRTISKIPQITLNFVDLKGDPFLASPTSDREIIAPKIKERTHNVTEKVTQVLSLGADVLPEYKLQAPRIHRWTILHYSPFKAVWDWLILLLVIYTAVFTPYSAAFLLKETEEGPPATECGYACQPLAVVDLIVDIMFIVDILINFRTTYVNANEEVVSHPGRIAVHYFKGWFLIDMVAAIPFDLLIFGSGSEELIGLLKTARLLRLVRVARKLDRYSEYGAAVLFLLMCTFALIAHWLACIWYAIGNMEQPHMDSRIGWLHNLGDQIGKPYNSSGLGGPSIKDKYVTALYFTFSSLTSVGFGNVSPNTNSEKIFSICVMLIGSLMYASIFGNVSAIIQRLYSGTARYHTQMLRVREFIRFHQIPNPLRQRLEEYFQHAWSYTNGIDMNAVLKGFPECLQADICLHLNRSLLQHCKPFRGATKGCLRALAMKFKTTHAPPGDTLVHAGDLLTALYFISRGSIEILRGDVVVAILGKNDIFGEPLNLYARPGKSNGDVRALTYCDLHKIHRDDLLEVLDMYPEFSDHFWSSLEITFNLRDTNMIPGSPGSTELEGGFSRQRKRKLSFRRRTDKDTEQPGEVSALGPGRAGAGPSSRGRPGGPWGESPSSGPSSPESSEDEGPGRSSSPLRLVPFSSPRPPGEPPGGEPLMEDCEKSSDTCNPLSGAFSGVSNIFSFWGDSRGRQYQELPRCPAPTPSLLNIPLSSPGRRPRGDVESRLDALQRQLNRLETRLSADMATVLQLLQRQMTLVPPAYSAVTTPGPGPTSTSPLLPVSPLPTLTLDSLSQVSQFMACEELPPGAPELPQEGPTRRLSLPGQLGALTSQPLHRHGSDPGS

First: COc1cc2cc(CN(CCO)S(=O)(=O)c3ccccc3Cl)c(=O)[nH]c2cc1OC
Second: COc1ccc(CCN=Cc2c(C)[nH]n(-c3ccc([N+](=O)[O-])cc3)c2=O)cc1OC
The “hERG current change (%, negative = inhibition) at 10uM” value of the first is lower: 0.98% for the first, 16.4% for the second.

Compared with `O=C(NCCCCc1ccccc1)c1ccccc1Cl`, `Cc1[nH]n(-c2ccccc2)c(=O)c1/C=N/NC(=O)c1ccccc1F` is higher in “hERG current change (%, negative = inhibition) at 10uM” value: -9.21% for the first, 2.32% for the second.

Going from `CN(NC1OC(=O)c2ccccc21)c1ccc(C(F)(F)F)cc1[N+](=O)[O-]` (stereo not shown) to `Cc1[nH]n(-c2ccccc2)c(=O)c1/C=N/NC(=O)c1cccc(F)c1`, the “hERG current change (%, negative = inhibition) at 10uM” value falls from 34.2% to 20.1%.

Compared with `O=C(Nc1ccc(S(=O)(=O)Nc2ncccn2)cc1)C12CC3CC(CC(C3)C1)C2`, `CC(C)Cc1nnc(NC(=O)C23CC4CC(CC(C4)C2)C3)s1` is lower in “hERG current change (%, negative = inhibition) at 10uM” value: 13.4% for the first, 5.58% for the second.

Compared with `Cc1cc(C)c2nc(N3CCCN(C(=O)c4cnccn4)CC3)c(C#N)cc2c1`, `Cc1cccc2cc(CN(CC3CCCO3)C(=O)c3cccnc3)c3nnnn3c12` (stereo not shown) is higher in “hERG current change (%, negative = inhibition) at 10uM” value: -38.5% for the first, -5.82% for the second.

First: CCc1nnc(SCC(=O)Nc2nccs2)n1CC
Second: CC(=O)Nc1cccc(NC(=O)CSc2nccn2Cc2ccc(F)cc2)c1
The “hERG current change (%, negative = inhibition) at 10uM” value of the first is higher: 18% for the first, 0.742% for the second.

First: Cn1cc(CC(=O)NC2CCCCC2)c2ccccc21
Second: CN1CCN(c2ccc(NC(=O)COc3ccccc3Cl)cc2)CC1
The “hERG current change (%, negative = inhibition) at 10uM” value of the first is higher: 21.3% for the first, -29.2% for the second.

Going from `Cc1ccsc1C1C(C#N)=C(N)Oc2n[nH]c(C)c21` (stereo not shown) to `CCOC(=O)C1CCCN(c2c(Nc3ccc(C)c(C)c3)c(=O)c2=O)C1` (stereo not shown), the “hERG current change (%, negative = inhibition) at 10uM” value falls from 18.7% to -25.1%.

Going from `Cc1[nH]n(-c2ccc([N+](=O)[O-])cc2)c(=O)c1C=NCCc1ccc(S(N)(=O)=O)cc1` to `Cc1[nH]n(-c2ccc([N+](=O)[O-])cc2)c(=O)c1C=NCCN1CCN(C(=O)c2ccc(Br)cc2)CC1`, the “hERG current change (%, negative = inhibition) at 10uM” value falls from 10.7% to -76.6%.

First: Cn1c(O)c(C=NCCN2CCN(C(=O)c3ccccc3)CC2)c(=O)n(C)c1=O
Second: CC1(C)CC(=O)C(C=NCCN2CCN(C(=O)c3ccc(Br)cc3)CC2)=C(O)C1
The “hERG current change (%, negative = inhibition) at 10uM” value of the first is higher: -16.6% for the first, -48.2% for the second.

First: Cc1[nH]n(-c2ccc([N+](=O)[O-])cc2)c(=O)c1C=NCCN1CCN(C(=O)c2cccc(F)c2)CC1
Second: Cc1[nH]n(-c2ccc([N+](=O)[O-])cc2)c(=O)c1C=NCCN1CCN(C(=O)c2ccccc2F)CC1
The “hERG current change (%, negative = inhibition) at 10uM” value of the first is lower: -73.4% for the first, -71.2% for the second.

Going from `COC(=O)CN=Cc1c(C)[nH]n(-c2ccccc2)c1=O` to `Cc1[nH]n(-c2ccc([N+](=O)[O-])cc2)c(=O)c1C=NCCN1CCN(C(=O)C(C)C)CC1`, the “hERG current change (%, negative = inhibition) at 10uM” value falls from -1.99% to -64.2%.

First: Cc1[nH]n(-c2ccc([N+](=O)[O-])cc2)c(=O)c1/C=N/N1CCOCC1
Second: Cc1ccccc1OCC(=O)NC(=S)Nc1ccc(N2CCOCC2)c(Cl)c1
The “hERG current change (%, negative = inhibition) at 10uM” value of the first is lower: 0.128% for the first, 15.3% for the second.

Compared with `COc1cc2c(cc1NC(=O)C(C)OC(=O)c1ccc(S(=O)(=O)Nc3ccccc3Cl)cc1)oc1ccccc12` (stereo not shown), `CC(=O)c1ccc(NC(=O)C2C3C=CC(C3=C(c3ccccc3)c3ccccc3)C2C(=O)O)cc1` (stereo not shown) is lower in “hERG current change (%, negative = inhibition) at 10uM” value: 21.8% for the first, 2.53% for the second.

First: CCCCCCNc1cc(C)oc(=O)c1C(C)=O
Second: CCOC(=O)c1ccc(NC(=O)c2ccccc2C)cc1
The “hERG current change (%, negative = inhibition) at 10uM” value of the first is lower: -34.2% for the first, -21.2% for the second.

Compared with `Br.COc1ccc(N=C/C=C2/C=C(c3ccccc3)OC(C)(C)O2)cc1`, `COc1cc(-c2nc3ccccn3c2/N=C/c2cccc(F)c2)ccc1O` is higher in “hERG current change (%, negative = inhibition) at 10uM” value: -49.1% for the first, 4.38% for the second.

Going from `CCn1cc(C(=O)NC(=S)Nc2ccccc2Br)cn1` to `CN1CCN(c2ccc(NC(=S)NC(=O)c3cccc4c(Br)cccc34)cc2)CC1`, the “hERG current change (%, negative = inhibition) at 10uM” value rises from 3.21% to 16.2%.

Going from `O=C(O)CSCC(=O)N1CCCN(c2nc3ccc(Cl)cc3s2)CC1` to `Cc1ccccc1OCC(=O)Nc1ccc(N2CCN(C(=O)C(C)C)CC2)c(Cl)c1`, the “hERG current change (%, negative = inhibition) at 10uM” value falls from 5.89% to -31.2%.

First: CCOC(=O)NC(=O)COC(=O)c1ccc(O)cc1
Second: CCOC(=O)N/N=C(\C)c1cccs1
The “hERG current change (%, negative = inhibition) at 10uM” value of the first is lower: -6.29% for the first, 20.2% for the second.

Compared with `CC(Sc1nnc(N)s1)C(=O)NCc1ccc2c(c1)OCO2` (stereo not shown), `COc1ccc(CC(=O)Nc2cc(Cl)ccc2O)cc1` is lower in “hERG current change (%, negative = inhibition) at 10uM” value: 0.709% for the first, -1.45% for the second.

Compared with `CSCC[C@H](NC(=O)NCc1cccs1)C(=O)O`, `CN1CCN(c2ccc(NC(=S)NC(=O)c3cccc4ccccc34)cc2)CC1` is lower in “hERG current change (%, negative = inhibition) at 10uM” value: -10.4% for the first, -51% for the second.

First: CN1CCN(c2ccc(NC(=O)COc3ccc4ccccc4c3)cc2)CC1
Second: CN1CCN(c2ccc(NC(=O)COc3cccc4ccccc34)cc2)CC1
The “hERG current change (%, negative = inhibition) at 10uM” value of the first is higher: -17.3% for the first, -65.4% for the second.

Compared with `Cc1ccccc1OCC(=O)Nc1ccc(N2CCN(C)CC2)c(Cl)c1`, `CN1CCN(c2ccc(NC(=S)NC(=O)c3cccc4c(Cl)cccc34)cc2)CC1` is higher in “hERG current change (%, negative = inhibition) at 10uM” value: -68.8% for the first, 0.63% for the second.
